About 290 (0.78%) of roughly 37,000 compounds were called active. Another 10% or so got no clear call; they are omitted.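 Rule for the calls: active = mean inhibition of at least 10% in the main channel, exceeding the control channel by a set limit; inconclusive = inhibition of 10% or more but channel gap under a set limit; inactive = mean inhibition below 10%.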 Only a selection was taken, and actives are over-represented in it overall.
Assay: inhibitors of DUX4-driven ZSCAN4 reporter expression, primary screen, 293T cells, Gaussia and Italica luciferase (AID 1224904);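 for activity change, negative = inhibition: 0% = median of neutral control wells and -100% = median of positive control wells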
Conditions: 293T-iDUX4 ZSCAN4-Gaussia luciferase reporter, 24 h, stronger effect = lower value, concentration not given here; for Gaussia minus Italica difference: measured here: selective DUX4 reporter inhibition
[1] = measured here: Italica tet-on control reporter

Structure (SMILES)	activity change, negative = inhibition	activity change, negative = inhibition [1] [%]	Gaussia minus Italica difference [%]
Cc1cc(C(=O)Nc2ccc3c(c2)C(=O)N(C)[C@H]2CC[C@H](CC(=O)NCC(F)(F)F)O[C@@H]2CO3)no1	-3.18% (inactive)	1.49	-4.67
C[C@H](CO)N1C[C@H](C)[C@@H](CN(C)Cc2ccncc2)OCCCC[C@H](C)Oc2ccc(NS(=O)(=O)c3ccc(Cl)cc3)cc2C1=O	1.79% (inactive)	8.83	-7.04
CC(C)NC(=O)N1[C@H](CO)[C@@H]2c3ccccc3N(C(=O)Nc3cccc(Cl)c3)C[C@@H]21	5.76% (inactive)	2.62	3.13
C[C@H](NC(=O)C[C@@H]1CC[C@@H]2[C@H](COC[C@@H](O)CN2Cc2cc(F)ccc2F)O1)c1ccccc1	0.118% (inactive)	1.93	-1.81
COc1cccc(CNC(=O)[C@@H]2[C@@H](CO)[C@@H]3Cn4c(ccc(-c5ccncc5)c4=O)[C@H]2N3C(C)=O)c1	-3.74% (inactive)	-3.37	-0.373
CS(=O)(=O)N1C[C@@H](O)COC[C@@H]2O[C@H](CC(=O)NC3Cc4ccccc4C3)CC[C@H]21	6.74% (inactive)	-3.08	9.82
O=C(C[C@@H]1CC[C@@H]2[C@H](COC[C@H](O)CN2CC2CCOCC2)O1)NCC1CCCCC1	3.21% (inactive)	11.5	-8.33
COc1ccc(S(=O)(=O)Nc2ccc3c(c2)C(=O)N([C@@H](C)CO)C[C@@H](C)[C@H](CN(C)C(=O)CCC(F)(F)F)OCCCC[C@H](C)O3)cc1	-0.224% (inactive)	1.87	-2.09
O=C(C1CCC1)N1CC2(C1)[C@H](c1ccccc1)[C@H](CO)N2Cc1nccs1	12.8% (inactive)	2.26	10.6
O=C(C[C@H]1CC[C@@H]2[C@H](COC[C@@H](O)CN2C(=O)Nc2ccc(Cl)cc2)O1)NC1Cc2ccccc2C1	-9.05% (inactive)	-0.9	-8.14
CCCNC(=O)N(C)C[C@H]1Oc2ncc(-c3ccc(C(=O)N(C)C)cc3)cc2C(=O)N([C@@H](C)CO)C[C@@H]1C	-0.44% (inactive)	5.7	-6.14
COc1cccc(C(=O)Nc2ccc3c(c2)C(=O)N(C)[C@H]2CC[C@@H](CC(=O)N[C@H](C)c4ccccc4)O[C@H]2CO3)c1	-1.13% (inactive)	0.375	-1.51
CCCNC(=O)N1C[C@@H](C)[C@@H](OC)CN(C)C(=O)c2ccc(NC(=O)C3CCC3)cc2OC[C@@H]1C	-2.74% (inactive)	-2.2	-0.535
O=C(Cc1ccccc1)N1C[C@@H]2[C@H](c3ccccc31)[C@@H](CO)N2C(=O)C1CCOCC1	1% (inactive)	2.15	-1.15
C[C@H](NC(=O)C[C@@H]1C=C[C@H](NC(=O)CN2CCOCC2)[C@H](CO)O1)c1ccccc1	4.92% (inactive)	1.16	3.76
COc1cc(CN2CC3(CN(S(=O)(=O)c4cn(C)cn4)C3)c3c(n(C)c4cc(OC)ccc34)[C@H]2CO)cc(OC)c1	-2.88% (inactive)	-0.316	-2.57
C[C@@H]1CN([C@@H](C)CO)C(=O)c2c(c3ccccc3n2C)-c2ccccc2CO[C@@H]1CN(C)Cc1ccc2c(c1)OCCN2C	-2.06% (inactive)	2.22	-4.27
CC(C)OC(=O)N(C)C[C@@H]1OCc2ccccc2-c2c(n(C)c3ccccc23)C(=O)N([C@H](C)CO)C[C@H]1C	-4.14% (inactive)	-0.897	-3.24
N#C[C@@H]1N[C@@H](CO)[C@@H]1c1ccc(C#Cc2ccccc2F)cc1	0.819% (inactive)	0.652	0.167
CS(=O)(=O)N1CCCCN2[C@H](CO)[C@H](c3ccc(-c4cccc(C#N)c4)cc3)[C@H]2C1	1.86% (inactive)	-1.58	3.44
CC(C)[C@@H]1COCc2cn(nn2)CC[C@@H](C)C(=O)N1	-4.81% (inactive)	-0.475	-4.34
C[C@@H]1CN([C@@H](C)CO)C(=O)c2c(c3ccccc3n2C)-c2ccccc2CO[C@@H]1CN(C)S(=O)(=O)CC(F)(F)F	18.5% (inactive)	1.21	17.3
COc1ccc2c3c([nH]c2c1)[C@H](CO)N(C(=O)C1CCOCC1)CC31CN(S(C)(=O)=O)C1	-4.43% (inactive)	1.27	-5.7
COc1ccccc1C#Cc1ccc([C@H]2[C@@H](C#N)N(C(=O)C3CCCCC3)[C@@H]2CO)cc1	-1.13% (inactive)	-0.0756	-1.05
CN1C(=O)c2cc(NC(=O)c3cscn3)ccc2OC[C@H]2O[C@@H](CC(=O)NCC3CC3)CC[C@H]21	-3.18% (inactive)	-1.57	-1.61
COc1cccc(C#Cc2ccc3c(c2)[C@@H]2[C@@H](CCN2S(=O)(=O)c2ccc(C)cc2)[C@@H](CO)N3)c1	8.73% (inactive)	11.9	-3.21
CN1C(=O)c2cc(NC(=O)Nc3ccccc3F)ccc2OC[C@H]2O[C@@H](CC(=O)Nc3cccc(Cl)c3)CC[C@@H]21	2.01% (inactive)	1.81	0.199
C[C@@H]1CN([C@@H](C)CO)C(=O)c2c(c3ccccc3n2C)-c2ccccc2CO[C@H]1CN(C)C(=O)C1CC1	7.74% (inactive)	14.6	-6.9

Structure (SMILES)	activity change, negative = inhibition	activity change, negative = inhibition [1] [%]	Gaussia minus Italica difference [%]
CCCNC(=O)C[C@@H]1CC[C@H]2[C@H](COc3ccc(NS(=O)(=O)c4ccccc4C)cc3C(=O)N2C)O1	1.9% (inactive)	7.5	-5.61
CN1C(=O)c2cc(NC(=O)c3ccc(F)cc3)ccc2OC[C@H]2O[C@H](CC(=O)N3CCOCC3)CC[C@@H]21	1.69% (inactive)	-7.81	9.5
C[C@@H]1CN([C@H](C)CO)C(=O)c2c(c3ccccc3n2C)-c2ccccc2CO[C@@H]1CN(C)Cc1ccccc1C(F)(F)F	-42% (active)	-5.06	-36.9
CO[C@@H]1CN(C)C(=O)c2cc(NS(=O)(=O)c3cn(C)cn3)ccc2OC[C@@H](C)N(CCC(F)(F)F)C[C@H]1C	2.8% (inactive)	2.78	0.0206
O=C(CCN1CCCCC1)NCC[C@@H]1CC[C@H](NS(=O)(=O)c2cccc(Cl)c2)[C@H](CO)O1	5.38% (inactive)	-7.23	12.6
CO[C@H]1CN(C)C(=O)c2ccc(NC(=O)Nc3ccccc3)cc2OC[C@@H](C)N(C(=O)CC2CC2)C[C@@H]1C	-6.56% (inactive)	5.38	-11.9
COCC#Cc1cnc2c(c1)C(=O)N([C@H](C)CO)C[C@H](C)[C@H](CN(C)Cc1ccc(-c3ccccc3)cc1)O2	-1.2% (inactive)	-1.59	0.393
O=C(CN1CCOCC1)N1C[C@@H]2N[C@H](C1)C2c1ccc(-c2ccncc2)cc1 (stereo partly drawn)	15.1% (inactive)	19.9	-4.83
C[C@@H](NC(=O)C[C@H]1CC[C@@H](NC(=O)Cc2ccccn2)[C@@H](CO)O1)c1ccccc1	14.3% (inactive)	1.74	12.6
CO[C@@H]1CC[C@@H]2CCOc3c(C#N)cccc3C(=O)N(C)C[C@@H](C)C(=O)N(C)C[C@@H]1O2	-3.12% (inactive)	-1.5	-1.62
CN1[C@@H]2c3ccc(-c4ccc(F)cc4)c(=O)n3C[C@H]1[C@H](CO)[C@H]2C(=O)NC1CCC1	6.4% (inactive)	-1.88	8.27
Cc1ccccc1S(=O)(=O)N(C)C[C@@H]1OCc2ccccc2-c2c(n(C)c3ccccc23)C(=O)N([C@H](C)CO)C[C@H]1C	-34% (active)	-6.75	-27.3
CCCC#Cc1ccc([C@H]2[C@@H](CO)N3CCCCN(C(=O)c4ccc5c(c4)OCO5)C[C@@H]23)cc1	-4.6% (inactive)	3.84	-8.43
CCCNC(=O)N1C[C@@H](O)COC[C@H]2O[C@@H](CC(=O)NCCCN3CCOCC3)CC[C@@H]21	-2.3% (inactive)	5.46	-7.76
C[C@@H](O)C#Cc1ccc([C@@H]2[C@H](CO)N3CCCCN(S(=O)(=O)c4ccccc4)C[C@@H]23)cc1	10.1% (inactive)	-3.26	13.3
COc1ccc(NC(=O)N(C)C[C@@H]2OCc3cn(nn3)CCCC(=O)N([C@H](C)CO)C[C@H]2C)c(OC)c1	-6.81% (inactive)	4.76	-11.6
CC(C)NC(=O)N1[C@H](CO)[C@H](c2ccccc2)C12CN(C(=O)Cc1cccnc1)C2	1.09% (inactive)	5.85	-4.76
O=C(C1CCCCC1)N1CC(=O)N2[C@H](CO)[C@@H](c3ccc(-c4ccccc4F)cc3)[C@@H]2C1	-8.07% (inactive)	-1.6	-6.47
CCCNC(=O)C[C@H]1CC[C@H]2[C@@H](COc3ccc(NC(=O)Nc4c(C)noc4C)cc3C(=O)N2C)O1	1.35% (inactive)	1.62	-0.269
CCNC(=O)C[C@@H]1CC[C@@H]2[C@H](COC[C@H](O)CN2S(=O)(=O)c2ccc(Oc3ccccc3)cc2)O1	1.12% (inactive)	2.14	-1.02
COCCN(C[C@H]1[C@@H](c2ccccc2)[C@H](CO)N1C(=O)C1CCC1)C(C)=O	-2.05% (inactive)	5.46	-7.51
COc1cccc(CNC(=O)C[C@@H]2CC[C@H]3[C@@H](COc4ccc(NC(=O)c5cccs5)cc4C(=O)N3C)O2)c1	-0.0474% (inactive)	-2.71	2.66
CCCNC(=O)N1CCC2(CC1)CN(C(=O)c1cccnc1)[C@@H](CO)c1[nH]c3cc(OC)ccc3c12	8.76% (inactive)	-3.75	12.5
CN1CCN(C(=O)C[C@@H]2CC[C@@H]3[C@H](COC[C@H](O)CN3CC3CCOCC3)O2)CC1	7.66% (inactive)	11.6	-3.98
CN(C)C(=O)c1cccc(-c2ccc(C3[C@@H]4CN(S(=O)(=O)c5ccc(F)cc5)C[C@H]3N4)cc2)c1 (stereo partly drawn)	-0.156% (inactive)	-4.49	4.34
COc1ccc2c3c(n(C)c2c1)[C@H](CO)N(Cc1ccc(F)cc1)CC31CCN(C)CC1	-2.1% (inactive)	0.744	-2.85
CCCN1C[C@@H](C)[C@H](OC)CN(C)C(=O)c2ccc(NC(=O)C3CCOCC3)cc2OC[C@@H]1C	2.85% (inactive)	6.21	-3.36

Reference: PubChem BioAssay AID1224904 (Broad Institute, 2016)
